Assay results reported in the supplement of paper PMC11417369.
The full ranking holds about 25,000 sequences; the median of “ln(normalized median fluorescence intensity)” is about 6.7, and the highest 2% start at about 10. The sample holds the highest values, similar sequences and a random draw of the others, so the mix is not that of the screen.

What follows are sequences tested on PfHDP1 homeodomain (GST-tagged) (assay: gcPBM binding intensity (ln(normalized median fluorescence intensity)); higher = stronger DNA binding).
Summary of the method: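 GST-fused DNA-binding domains of P. falciparum, expressed in E. coli, were applied at about 25 μg on average for 1 h to an Agilent 4 × 180k array of primer-extended double-stranded 36-bp intergenic genomic probes and negative controls. Binding intensity is the highest Masliner-normalised natural-log median intensity across replicate spots of either probe orientation, measured with Alexa488 anti-GST antibody and a 488 nm scan.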

| Sequence | gcPBM binding intensity (ln) |
| --- | --- |
| ATATATATGTGAAAATCACACATTGCTTATCTGTAA [CACACA_site6044] | 6.3 |
| TGAAATAAATAATGCACACTCTACAGATATACGTAT [CACACA_site5270] | 10.1 |
| ATTTATATTATAATATGTACACAAAAAAAATTAGGA [XGTACX_site565] | 6.91 |
| TATTCAACATAATATGCACACAAAAATTATGGAACG [CACACA_site8660] | 9.99 |
| GTATGTGTATGTGTATGTACATATGTATGTATAAAA [XGTACX_site8191] | 8.13 |
| TGATTCACTATAGTAGTGCATATTATATATATATAT [GTGCAC_site9975] | 9.23 |
| CATATAAAAATATATGCACACAAATAAAAAATTATA [CACACA_site9210] | 10 |
| AAATTCCACCAACACACACACATATAAATAAATAAA [CACACA_site1233] | 6.84 |
| CAAAATATTTTTATAACACACATATATAGAATGTGC [CACACA_site1145] | 6.34 |
| AGCACGCACAGACACACACACATATTTATATTTATA [CACACA_site6291] | 7.62 |
| TATATTATATGTATTGCACACCTTCAACAACTACTT [CACACA_site8121] | 10.5 |
| GCACAAATATATATATATATATATATATATATATAT [GTGCAC_negctrl_site661] | 9.39 |
| AATGTGCACACGCGTACACACAAAAAAAGAAAAAAA [CACACA_site7031] | 10.2 |
| AATTATGGGGAAAAGACACACATATATATATATATA [CACACA_site2589] | 9.35 |
| CAATATATTATATGGGTGCAAACCACATATAAATAA | 8.55 |
| AGTATAAATAAATCATAAACATATATATATATATAT [GTGCAC_negctrl_site356] | 9.35 |
| TTTTTTATTCTTTTTGCACACAGGAAATTTACAGAT [CACACA_site1090] | 10.6 |
| ATAATATTTTCTTCTTATTGAATGCTTTAAATTTAC [CACACA_negctrl_site1273] | 6.46 |
| TATCTTACTTTTTGCACACACTAATATTATTGTTTA [CACACA_site4990] | 11.1 |

| Sequence | gcPBM binding intensity (ln) |
| --- | --- |
| TTTTCATATTATAGTGCACACAAAAATATATATATG [CACACA_site8929] | 10.3 |
| ATTAAATGCACATATACACACACCCAATTTTAAGTT [CACACA_site3049] | 11.3 |
| ATATAGATGCATAATACACACATCAGATAATTAACC [CACACA_site6871] | 6.96 |
| AAAAAAAAAGTATATATATATTTAAGGAATTCTCTC [GTGCAC_negctrl_site454] | 6.33 |
| AATGAGGATATATACACACATACATTAAAAAAATAT [CACACA_site1849] | 6.67 |
| TAATGTAAAATTTAGAGTACATAAAAAATTGGATGA [XGTACX_site7225] | 6.68 |
| TATTCAGGTCCAATGGTGCAATATATTTTTGTAATA [GTGCAC_site9607] | 10.6 |
| TTTCAATGTGACACGTGTCCGTAAAATTACATAATT [XGTACX_site7073] | 6.61 |
| TTTATGAAACAGTGCACACATAAAAATATATACATA [CACACA_site2992] | 10.1 |
| TAAATTGGTGCAAAGTGTACATATATATCTTTCCTA [XGTACX_site5458] | 10.4 |
| GTATATAATTTATGTGCACACACTCCTATTTTTAGC [CACACA_site49] | 11.1 |
| GTAGACATTATAATGGTGCAAAAAAATTAACAAAAA [GTGCAC_site9891] | 10.6 |
| TATATATATATGTGTACACAAAAAATATTATATTAT [CACACA_site5505] | 8.81 |
| TATTTCAAATGTTATGTGCACATATTAATCCTACTT [GTGCAC_site9738] | 10.7 |
| TGTGCCCAAAATTATGCACACACCTAAAATTAATTT [CACACA_site2914] | 10.5 |
| GATTCATCTAAACACCGTACATATTATATATATATA [XGTACX_site6030] | 8.65 |
| AAAATTAACGAGTGCACACATATTTAGATAAAATAC [CACACA_site2936] | 11.3 |
| ATAGGCACTTTTTGCACACGTATGAATAACAAAATA [CACACA_site5069] | 10.4 |
| AATATAATATAATGCACACATAAAAAAAAAATCAAA [CACACA_site122] | 11 |

| Sequence | gcPBM binding intensity (ln) |
| --- | --- |
| ATGTTGCACAATGTTACACACACAATATATATCGTT [CACACA_site4833] | 10.7 |
| TTTTTCATAAGAAGCACACAAAAAATGATAGAGAAT [CACACA_site1417] | 7.39 |
| CACATAAATAATTAAACACACATTGTTCTAGACAAT [CACACA_site2378] | 6.51 |
| ACTATATTTCATAACAGTACATATTCCTGAAACATC [XGTACX_site4924] | 6.43 |
| AAATTCATAAAAATATTTTATAATTATATATAGAAT [TGCATGCA_negctrl_site343] | 6.34 |
| CCTAAATTATATTATGCACACTTAAAAATATATTTA [CACACA_site5861] | 9.95 |
| TATATCTTAATATTTACACACATGCGCACCCATAAA [CACACA_site5349] | 7.52 |
| ACATAATTATTATGCACACATATTTTTATGTATTTA [CACACA_site698] | 10.2 |
| ATTGCTTTTCTTTTTGCACACTTATGCATATATATA [CACACA_site2584] | 10.4 |
| TACTTAATTATAAGGACATGCACAAAAGGAATTATT [TGCATGCA_site468] | 8.01 |
| TATATATATATATTCACACATAAAAATAAAATAAAA [CACACA_site4774] | 8.8 |
| AACACATACATATATGCACACATTTTATTCCATTAT [CACACA_site2834] | 10.1 |
| TTTTTTTTTTTTTTTGTGCACAATATAATTTTTAAT [GTGCAC_site9747] | 10.8 |
| GTTATATGAACTTATATACACACCATTTTTGTAAAT [CACACA_site695] | 6.69 |
| TGCATAATTAAAAATGGTACACTGTATTTATAATAT [XGTACX_site1575] | 6.38 |
| ATCGCGAAGTAGCATTCACACACAGCAAAATATATA [CACACA_site9162] | 6.65 |
| ATAAAGCCATACAATACACACATTTTACATGGGGGT [CACACA_site9072] | 7.27 |
| TGCACAAAGTTATGCACACACCTAAAATTAATTTTT [CACACA_site7385] | 10.5 |
